# TRHR agonist-1: activates the human TRH receptor. P34981. TRHR cells, calcium flux fluo-8, FDSS agonist mode. activation, % at 2 µM. hit rate 0.18% among 360,000; note: 0% is about no effect
#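 Read-out: compound-evoked intracellular calcium rise in TRHR cells, fluo-8 dye, kinetic FDSS fluorescence at 1 s/cycle following a 10-cycle baseline. Cells cultured overnight before dye loading (30 min–1.5 h, RT).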
# D1 agonist: human D1 receptor agonism; P21728; HEK293 T-REx D1 cells, calcium flux, agonist mode; activation, % at 2 µM; hit rate 1% among 360,000; AID 504660; note: 0% is about no effect
#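 Inducible HEK293 T-REx D1 cells, force-coupled to calcium signalling, were plated at 4000 cells/well with tetracycline and held overnight at 30 C. After no-wash calcium dye loading, compound-evoked calcium rise over 180 s flagged agonists.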
# D1 PAM: human D1 dopamine receptor positive modulation. AID 504651. hit rate 0.036% among 360,000. HEK293 TREx D1 cells, calcium flux, dopamine EC20 potentiation. P21728. potentiation, % at 10 µM; in the data active = potentiation above about 30%; note: 0% is about no effect
# TRHR enhancer-1: TRH receptor (human) allosteric enhancement | TRHR cells, fluo-8 calcium fluorescence, EC20 TRH enhancement | enhancement, % at 2 µM | AID 493056 | hit rate 0.66% among 360,000 | P34981; in the data active = enhancement above about 30%; note: 0% is about no effect
#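 Enhancer read-out: after compound pinning and an initial kinetic agonist-mode read, an EC20 of TRH (10 nM final) was injected and fluo-8 calcium signal (Ex 480/Em 530) followed at 1 s/cycle for 100 cycles in TRHR-expressing cells.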
# D1 antagonist: human D1 dopamine receptor antagonism. hit rate 3.2% among 360,000. AID 504652. activity change, negative = inhibition, % at 10 µM. P21728. HEK293 TREx D1 cells, calcium flux, dopamine EC80; stronger effect = lower value; in the data active = activity change below about -30%; note: % is set by controls: 0 for no effect and ±100 for the full control effect
#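 Tetracycline-induced HEK293 Trex D1 cells, force-coupled to calcium, dye-loaded; compounds added and read 180 s, then EC80 dopamine added and calcium flux tracked kinetically another 180 s.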
# TRHR enhancer-2: human TRH receptor allosteric enhancement confirmation. shares compounds with TRHR enhancer-1. TRH receptor cell assay, enhancer confirmation qHTS. activity change, negative = inhibition, % at 46.1 µM. 970 tested, under 10 active; active = well fitted curve in the direction sought with a large enough effect; inconclusive = small, poorly fitted or top-dose-only effect, or another doubt; inactive = no such curve, though single readings can be large; an effect the other way counts as inactive or inconclusive;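 note: compound effect scored on response to added TRH at EC20 of 10 nM; 0% is about no effect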
# TRHR agonist-2: confirmation of human TRH receptor agonists. shares compounds with TRHR enhancer-1. TRHR-expressing cells, agonist activation read-out. Potency, µM (top dose mostly 46.1 µM), inactives show at the highest dose activation, actives largely listed as activators. hit rate 8% among 970. AID 493078; active = well fitted curve in the direction sought with a large enough effect; inconclusive = small, poorly fitted or top-dose-only effect, or another doubt; inactive = no such curve, though single readings can be large; an effect the other way counts as inactive or inconclusive; note: potency is the fitted concentration of half-maximal effect; 0% is about no effect; nearly all actives have a fitted effect of over 75% in size
# Numbers without * were called inactive; ? = inconclusive; . = not tested or not shown; ! = repeats disagree. This is a sample that favours compounds with a hit; in the whole collection about 4.7% have one here. Cut-off read from the data, not from the text of the source, unless noted: active = activation above about 30%; inactive = the rest.
SMILES,TRHR agonist-1,D1 agonist,D1 PAM,TRHR enhancer-1,D1 antagonist,TRHR enhancer-2,TRHR agonist-2
COc1ccc(COC(=O)C2=C(C)NC(=O)NC2c2ccccc2OC(C)C)cc1 (stereo not given),0.7,0.5,4.3,47.5*,13.6,-3.4,3.0%
Oc1c(C=C2N=c3ccccc3=N2)sc(=S)n1C1CCCCC1,0.0,2.3,-1.1,41.2*!,18.6,-2.2,-0.8%
COc1cc(C2C(C#N)=C(N)Oc3cc(N(C)C)ccc32)cc2c1OCO2 (stereo not given),44.7*,45.3*,-1.4,2.0,10.2,2.8,?
COc1cc(C(=O)NC2CCCC2)c(Br)c(OC)c1OC,0.0,0.5,-10.9,49.1*,-8.6,-1.1,4.9%
O=C1CC(c2ccccc2)CC(O)=C1C=NC1CCCCC1 (stereo not given),0.4,2.1,-2.7,-0.9,-3.2,.,.
CC1(c2ccccc2Cl)NC(=O)N(CC(=O)c2ccc3c(c2)OCO3)C1=O (stereo not given),0.2,1.8,-1.2,-1.5,7.4,.,.
CCCOc1ccccc1C(=O)N1CCC(c2nc3ccccc3s2)CC1,0.6,0.8,-0.2,-5.1,-8.8,.,.
Cn1c(SCC(=O)NCc2ccco2)nnc1-c1ccc(S(=O)(=O)N2CCOCC2)cc1,-0.2,-0.4,-2.9,47.4*,9.3,-2.9,-0.5%
Cc1nc(-c2cccnc2)sc1C(=O)Nc1cccc(C(F)(F)F)c1,-0.7,2.1,-2.7,1.5,3.6,.,.
C=CCN(CC=C)C(=O)C1CCN(S(=O)(=O)c2ccc(N3CCCC3=O)cc2)CC1,0.3,4.7,1.0,15.4,-12.1,.,.
CCOc1ccc(/C=C2\SC(=S)N(CC(=O)NCCCN3CCOCC3)C2=O)cc1,0.0,2.1,-8.3,-5.7,-6.3,.,.
C=CCN(C(=O)CSc1nc2[nH]ncc2c(=O)n1-c1ccccc1OC)c1ccccc1,31.5*,5.8,-2.1,-5.4,29.8,-3.2,2.5%
COc1ccc(CN(C)C(=O)C2CC(=O)N(c3ccc4c(c3)OCCO4)C2)c(OC)c1 (stereo not given),-1.5,-0.2,-4.0,64.7*,0.6,-8.0,-0.6%
COc1ccc(OC)c(-c2cc(C(=O)NC(C)c3ccccc3)no2)c1 (stereo not given),1.6,7.1,-0.9,-1.4,-13.2,.,.
CCCN1C=CC(=CC=C(C#N)C#N)C=C1,41.8*,128.9*,-0.7,-1.3,-2.9,-1.3,18.4µM*
